Test [1] can be described thus: BSK_LPS_PGE2: BioMAP Diversity Plus: LPS Assay for Prostaglandin E2 (PGE2) Biomarker Activity (AID 2283082). The following applies: primary human HUVEC with PBMC; actives raise or lower the signal. The method in brief: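 Compounds were added to the LPS co-culture of endothelium and PBMC, and PGE2 was measured by ELISA after 24 h. Responses in either direction were fitted with DMSO as baseline.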

Read-out in test [2]: Macrophage colony-stimulating factor (MCSF), CSF1 (gene 1435)
Description: BSK_LPS_MCSF: BioMAP Diversity Plus: LPS Assay for Macrophage colony-stimulating factor (MCSF) Biomarker Activity (AID 2283083). The following applies: primary human HUVEC with PBMC; actives raise or lower the signal. The method in brief: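 Bidirectional fitting against DMSO was applied to M-CSF levels read by ELISA at 24 h post-dose. The system pairs human umbilical vein endothelium with peripheral blood mononuclear cells; parallel SRB staining tracked cytotoxicity.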

Read-out in test [3]: Tissue Factor, F3 (gene 2152)
Kind of test: BSK_LPS_TissueFactor: BioMAP Diversity Plus: LPS Assay for Tissue Factor Biomarker Activity (AID 2283084). The conditions noted are these: primary human HUVEC with PBMC; actives raise or lower the signal. A digest of the protocol:
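Compound was added to an endothelial cell/PBMC co-culture, and after 24 h tissue factor (CD142) was read by ELISA. Gain or loss of signal was fitted against a DMSO baseline, and parallel SRB staining (560 nm) tracked overt cytotoxicity.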

Read-out in test [4]: Tumor necrosis factor (Homo sapiens) (UniProt P01375)
Kind of test: BSK_LPS_TNFa: BioMAP Diversity Plus: LPS Assay for Tumour Necrosis Factor alpha (TNFa) Biomarker Activity (AID 2283085).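 For AC50: TNFa protein level quantified by ELISA in the co-culture.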 The following applies: primary human HUVEC with PBMC; actives raise or lower the signal. The method in brief:
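Cells (umbilical vein endothelium plus peripheral blood mononuclear cells) were dosed with chemical, incubated 24 h, then TNFa was quantified by ELISA; values derive from bidirectional fitting with DMSO as baseline.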

Read-out in test [5]: Vascular cell adhesion molecule 1 (VCAM1), VCAM1 (gene 7412)
Kind of test: BSK_LPS_VCAM1: BioMAP Diversity Plus: LPS Assay for Vascular cell adhesion molecule 1 (VCAM1) Biomarker Activity (AID 2283086). The following applies: primary human HUVEC with PBMC; actives raise or lower the signal. The method in brief: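 Cells are dosed in an LPS-stimulated endothelial/mononuclear co-culture and, after 24 h, VCAM-1 is quantified by ELISA. Activity in either direction is fitted relative to the DMSO negative control.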

Read-out in the next test: CD38, CD38 (gene 952)
Description: BSK_SAg_CD38: BioMAP Diversity Plus: SAg Assay for CD38 Biomarker Activity (AID 2283087). The following applies: primary human HUVEC with PBMC; actives raise or lower the signal. The method in brief:
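CD38 quantified by ELISA (fluorescence) in a superantigen-activated endothelial cell–PBMC co-culture at 24 h post-dose. Activity fitted in both directions relative to DMSO; parallel SRB and Alamar Blue cytotoxicity read-outs.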

Read-out in the next test: CD40, CD40 (gene 958)
Kind of test: BSK_SAg_CD40: BioMAP Diversity Plus: SAg Assay for CD40 Biomarker Activity (AID 2283088). The conditions noted are these: primary human HUVEC with PBMC; actives raise or lower the signal. The method in brief: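 CD40 is measured by fluorescence ELISA in an endothelial/PBMC primary human co-culture at 24 h post-dose. Fitting is bidirectional, DMSO baseline. Parallel SRB staining (560 nm) flags cytotoxicity.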

Read-out in another test: CD69, CD69 (gene 969)
Kind of test: BSK_SAg_CD69: BioMAP Diversity Plus: SAg Assay for CD69 Biomarker Activity (AID 2283089).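 For AC50: cell surface CD69 protein quantified by ELISA with fluorescence detection.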 The following applies: primary human HUVEC with PBMC; actives raise or lower the signal. The method in brief: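 Primary human vascular co-culture (umbilical vein endothelium with peripheral blood mononuclear cells) exposed to test chemical for 24 h. CD69 levels quantified by fluorescence ELISA; DMSO served as negative control for bidirectional fitting.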

Read-out in test [6]: Monocyte Chemoattractant Protein-1 (MCP1), CCL2 (gene 6347)
Description: BSK_SAg_MCP1: BioMAP Diversity Plus: SAg Assay for Monocyte Chemoattractant Protein-1 (MCP1) Biomarker Activity (AID 2283090). The following applies: primary human HUVEC with PBMC; actives raise or lower the signal. A digest of the protocol: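 Values derive from bidirectional fitting of ELISA-measured MCP1 against DMSO controls. Readings were taken 24 h after dosing human vascular endothelial cells co-cultured with peripheral blood mononuclear cells under superantigen stimulation.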

Read-out in test [7]: E-selectin (Homo sapiens) (UniProt P16581)
Kind of test: BSK_SAg_Eselectin: BioMAP Diversity Plus: SAg Assay for Eselectin Biomarker Activity (AID 2283091). The conditions noted are these: primary human HUVEC with PBMC; actives raise or lower the signal. The method in brief:
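Cell-surface E-selectin is read by ELISA at 24 h in the SAg co-culture of HUVEC and PBMC. Curves are fitted in both directions relative to DMSO. Parallel SRB total-protein staining tracks overt toxicity.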

Read-out in test [8]: Monokine induced gamma interferon (MIG), CXCL9 (gene 4283)
Description: BSK_SAg_MIG: BioMAP Diversity Plus: SAg Assay for Monokine induced gamma interferon (MIG) Biomarker Activity (AID 2283092). The following applies: primary human HUVEC with PBMC; actives raise or lower the signal. The method in brief:
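Endothelial cells and PBMC were co-cultured, exposed to test chemicals, and sampled 24 h later. MIG was measured by ELISA, and responses were fitted in both directions relative to DMSO.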

Test [9] can be described thus: BSK_SAg_PBMCCytotoxicity: PBMC Cytotoxicity Assessment in the BioMAP Diversity Plus: SAg Assay (AID 2283093).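 For AC50: PBMC superantigen activated with SEB plus TSST-1 one hour after compound addition.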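 Note: PBMC viability measured as Alamar Blue reduction fluorescence at 546/580 nm; fitted both ways against DMSO so a hit may be loss or gain of signal.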 The following applies: primary human HUVEC with PBMC. A digest of the protocol: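 Alamar Blue reduction (6 h, ex/em 546/580 nm) read after 90 h culture of PBMC pre-dosed 1 h then stimulated with SEB plus TSST-1, 20 ng/mL each. Gain or loss of signal fitted relative to DMSO.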

Read-out in test [10]: Interleukin-8 (IL8), CXCL8 (gene 3576)
Kind of test: BSK_SAg_IL8: BioMAP Diversity Plus: SAg Assay for Interleukin-8 (IL8) Biomarker Activity (AID 2283094). The following applies: primary human HUVEC with PBMC; actives raise or lower the signal. The method in brief:
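Chemicals were dosed onto a human endothelial–PBMC co-culture, and IL-8 was quantified by ELISA after 24 h. Both increases and decreases were fitted relative to DMSO.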

Test [11] in a line: BSK_SAg_Proliferation: Cell Proliferation Assessment in the BioMAP Diversity Plus: SAg Assay (AID 2283095).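 Note: relative cell number as total protein by SRB absorbance in sub-confluent culture.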 The following applies: primary human HUVEC with PBMC. A digest of the protocol: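 Absorbance of sulforhodamine B at 560 nm reports total protein in a human vascular endothelial/PBMC co-culture after 96 h chemical exposure. Gain or loss of signal is fitted in both directions against DMSO.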

The nature of test [12]: BSK_SAg_SRB: Viability Assessment in the BioMAP Diversity Plus: SAg Assay (AID 2283096).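 Note: cells read one day after compound addition; hits may be either gain or loss of signal compared with DMSO.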 The conditions noted are these: primary human HUVEC with PBMC. The method in brief: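 SRB absorbance at 560 nm served as the viability read-out. Cells (HUVEC plus peripheral blood mononuclear cells) were TCA-fixed and stained 24 h post-dosing; activity fitted in both directions against DMSO controls.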

Test [13] addresses human CYP1A1, CYP1A1 (gene 1543) (UniProt P04798). Kind of test: NVS_ADME_hCYP1A1: NovaScreen (NVS) CYP450-related Enzyme Activity (ADME) Assay for human CYP1A1 (AID 2283100; active = hit-call score of the fitted dose curve at least 0.9, where 1 is the maximum). The method in brief:
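Chemicals were first tested in duplicate at 10 uM, and those passing a 30% inhibition threshold were rerun as concentration series topping at 20 uM. Fluorescence read-out of recombinant enzyme turnover after 1 h, relative to acetonitrile.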

Test [14] has as its target human CYP2B6, CYP2B6 (gene 1555) (UniProt P20813). Kind of test: NVS_ADME_hCYP2B6: NovaScreen (NVS) CYP450-related Enzyme Activity (ADME) Assay for human CYP2B6 (AID 2283101; active = hit-call score of the fitted dose curve at least 0.9, where 1 is the maximum). A digest of the protocol: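 Cell-free recombinant enzyme assay with a fluorogenic substrate; fluorescence intensity read 1 hour after dosing. Loss of signal relative to acetonitrile negative control indicates inhibition. Primary screen run in duplicate at 10 uM, actives then tested in concentration series.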

Test [15] concerns the target human CYP2D6, CYP2D6 (gene 1565) (UniProt P10635). Description: NVS_ADME_hCYP2D6: NovaScreen (NVS) CYP450-related Enzyme Activity (ADME) Assay for human CYP2D6 (AID 2283107; active = hit-call score of the fitted dose curve at least 0.9, where 1 is the maximum). The method in brief: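 Fluorescence readout of recombinant CYP2D6 (insect-cell derived) activity after 1 h incubation with test chemical. Acetonitrile served as baseline, loss-of-signal direction. Single-concentration duplicate screening at 10 uM preceded concentration-response retesting.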

Inconclusive results are not listed. Calls of active or inactive are those of the source. Rule for the calls, unless noted: active = hit-call score of the fitted dose curve at least 0.9, where 1 is the maximum; inactive = score below 0.9.

Sequence of Tumor necrosis factor (Homo sapiens) (P01375 whole entry, looked up): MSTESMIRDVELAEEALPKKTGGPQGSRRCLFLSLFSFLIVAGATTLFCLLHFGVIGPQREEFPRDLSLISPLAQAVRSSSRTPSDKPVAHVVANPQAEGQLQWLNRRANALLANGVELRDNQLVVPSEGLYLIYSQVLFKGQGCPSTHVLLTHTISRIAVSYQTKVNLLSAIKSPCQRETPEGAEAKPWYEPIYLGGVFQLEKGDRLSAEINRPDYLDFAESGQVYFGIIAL
Sequence of E-selectin (Homo sapiens) (P16581 whole entry, looked up): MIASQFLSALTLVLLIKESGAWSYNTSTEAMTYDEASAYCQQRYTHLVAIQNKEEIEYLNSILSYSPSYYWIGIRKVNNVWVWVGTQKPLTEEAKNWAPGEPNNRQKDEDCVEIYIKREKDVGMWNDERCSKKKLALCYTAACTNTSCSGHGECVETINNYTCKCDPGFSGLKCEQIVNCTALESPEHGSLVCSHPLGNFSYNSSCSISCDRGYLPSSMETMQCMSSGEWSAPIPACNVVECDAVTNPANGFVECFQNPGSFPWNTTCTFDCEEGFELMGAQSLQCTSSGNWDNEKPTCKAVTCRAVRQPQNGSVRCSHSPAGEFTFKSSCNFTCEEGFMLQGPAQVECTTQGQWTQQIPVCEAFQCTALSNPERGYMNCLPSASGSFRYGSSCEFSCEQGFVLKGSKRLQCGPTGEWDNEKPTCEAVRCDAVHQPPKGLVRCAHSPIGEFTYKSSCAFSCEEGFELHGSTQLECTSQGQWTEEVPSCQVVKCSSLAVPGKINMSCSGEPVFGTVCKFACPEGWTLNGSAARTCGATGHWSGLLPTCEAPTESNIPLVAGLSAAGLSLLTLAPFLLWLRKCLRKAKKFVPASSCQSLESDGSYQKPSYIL
Sequence of human CYP2B6, CYP2B6 (gene 1555) (P20813 whole entry, looked up): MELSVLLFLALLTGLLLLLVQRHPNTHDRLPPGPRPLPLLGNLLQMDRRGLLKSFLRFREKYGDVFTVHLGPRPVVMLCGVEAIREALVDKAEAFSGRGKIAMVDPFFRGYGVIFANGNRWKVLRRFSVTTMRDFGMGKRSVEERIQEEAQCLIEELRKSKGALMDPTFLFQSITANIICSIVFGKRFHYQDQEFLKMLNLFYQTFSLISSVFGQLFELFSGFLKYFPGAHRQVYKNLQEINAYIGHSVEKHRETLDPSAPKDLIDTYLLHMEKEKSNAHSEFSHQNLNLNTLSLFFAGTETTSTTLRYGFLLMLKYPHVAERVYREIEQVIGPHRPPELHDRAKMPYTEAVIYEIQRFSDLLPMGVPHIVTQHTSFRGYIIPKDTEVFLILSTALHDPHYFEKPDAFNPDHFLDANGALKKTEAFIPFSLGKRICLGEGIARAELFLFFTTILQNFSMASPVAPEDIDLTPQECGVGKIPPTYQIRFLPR
Sequence of human CYP2D6, CYP2D6 (gene 1565) (P10635 whole entry, looked up): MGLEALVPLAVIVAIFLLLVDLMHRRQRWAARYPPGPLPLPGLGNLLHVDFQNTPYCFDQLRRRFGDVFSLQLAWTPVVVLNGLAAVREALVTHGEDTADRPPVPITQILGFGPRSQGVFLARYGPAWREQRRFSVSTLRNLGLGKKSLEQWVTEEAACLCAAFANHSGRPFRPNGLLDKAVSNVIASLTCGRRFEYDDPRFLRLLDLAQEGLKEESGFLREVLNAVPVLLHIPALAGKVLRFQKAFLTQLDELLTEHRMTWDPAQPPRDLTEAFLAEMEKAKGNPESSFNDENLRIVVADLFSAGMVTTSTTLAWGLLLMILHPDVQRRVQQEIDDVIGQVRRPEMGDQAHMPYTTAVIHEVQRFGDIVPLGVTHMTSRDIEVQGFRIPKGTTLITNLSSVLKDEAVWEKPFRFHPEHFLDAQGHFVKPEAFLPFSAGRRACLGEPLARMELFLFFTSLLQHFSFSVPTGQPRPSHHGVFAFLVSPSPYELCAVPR
Sequence of human CYP1A1, CYP1A1 (gene 1543) (P04798 whole entry, looked up): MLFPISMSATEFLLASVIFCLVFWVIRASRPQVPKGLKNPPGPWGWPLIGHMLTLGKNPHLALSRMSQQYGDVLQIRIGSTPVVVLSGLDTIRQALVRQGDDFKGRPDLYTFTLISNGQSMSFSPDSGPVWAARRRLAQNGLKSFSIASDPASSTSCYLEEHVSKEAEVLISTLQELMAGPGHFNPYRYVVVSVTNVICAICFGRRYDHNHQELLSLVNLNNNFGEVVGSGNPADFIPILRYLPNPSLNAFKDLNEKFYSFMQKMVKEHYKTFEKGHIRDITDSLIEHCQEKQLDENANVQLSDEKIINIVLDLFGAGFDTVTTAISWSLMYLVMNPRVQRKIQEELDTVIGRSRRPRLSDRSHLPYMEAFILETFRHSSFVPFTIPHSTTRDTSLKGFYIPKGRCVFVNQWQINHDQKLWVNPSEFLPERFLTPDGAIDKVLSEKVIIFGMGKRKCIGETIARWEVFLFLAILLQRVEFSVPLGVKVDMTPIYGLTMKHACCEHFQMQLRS

Turning to `Nc1cc(Cl)cc(C(=O)O)c1Cl`, the outcome is “inactive” in test [1]; “inactive” in test [2]; “inactive” in test [3]; “inactive” in test [4]; “inactive” in test [5]; “inactive” with CD38, CD38 (gene 952). Also, the outcome was “inactive” with CD40, CD40 (gene 958); “inactive” with CD69, CD69 (gene 969); “inactive” in [6]; “inactive” in [7]; “inactive” in test [8]; “inactive” in test [9]. Besides, the outcome in [10], in test [11] and in test [12] was inactive.
Take `O=P(OCCCl)(OCCCl)OCCCl`: the outcome in [1] is “inactive”; in test [2] it was “inactive”; in test [3] it was “inactive”; in [4], “inactive”; in test [5] it was “inactive”; in the test with CD38, CD38 (gene 952), “inactive”. Further, the outcome in the test with CD40, CD40 (gene 958) is “inactive”; in the test with CD69, CD69 (gene 969), “inactive”; in [6], “inactive”; in test [7], “inactive”; in test [8], “inactive”; in test [9] it was “inactive”. Besides, the outcome in test [10], in test [11] and in test [12] was inactive.
For `CCC[CH2][Sn]([Cl])([CH2]CCC)[CH2]CCC`, in [1], the result was inactive. The AC50 (in general, the concentration giving half of the maximal activity seen) was 615 nM (active) in test [2]; 148 nM (active) in [3]; 248 nM (active) in test [4]; 148 nM (active) in test [5]; 248 nM (active) with CD38, CD38 (gene 952); 148 nM (active) with CD40, CD40 (gene 958). In addition, the AC50 is 148 nM (active) in the test with CD69, CD69 (gene 969); 148 nM (active) in [6]; 148 nM (active) in test [7]; 148 nM (active) in test [8]; 148 nM (active) in [9]; 148 nM (active) in test [10]. The AC50 in test [11] and in test [12] was 148 nM (active) in each case.
In the case of `Nc1ccc(Oc2ccc(N)cc2)cc1`, the results for the AC50 in [1] and in test [14] were 12700 nM (active) and 2570 nM (active), respectively. The outcome in test [2] is “inactive”; in test [3], “inactive”; in test [4], “inactive”; in test [5], “inactive”; in the test with CD38, CD38 (gene 952), “inactive”; with CD40, CD40 (gene 958), “inactive”. The outcome is “inactive” in the test with CD69, CD69 (gene 969); “inactive” in [6]; “inactive” in [7]; “inactive” in test [8]; “inactive” in [9]; “inactive” in test [10]. Also, the outcome in test [11], in test [12], in test [13] and in test [15] was inactive.
With `O=C(O)C1C2CCC(O2)C1C(=O)O` (stereo unspecified), the outcome is “inactive” in test [1]; “inactive” in test [2]; “inactive” in test [3]; “inactive” in test [5]; “inactive” with CD38, CD38 (gene 952); “inactive” with CD40, CD40 (gene 958). Further, the outcome is “inactive” with CD69, CD69 (gene 969); “inactive” in test [6]; “inactive” in test [7]; “inactive” in [8]; “inactive” in test [9]; “inactive” in test [10]. Further, the figures for the AC50 in [4], in test [11] and in [12] were 6160 nM (active), 18600 nM (active) and 25600 nM (active), respectively.
For the molecule `CNC(=O)Oc1cccc2c1OC(C)(C)C2`, the outcome in test [1] was “inactive”; in test [2], “inactive”; in test [3] it was “inactive”; in test [4], “inactive”; in test [5] it was “inactive”; in the test with CD38, CD38 (gene 952), “inactive”. Also, the outcome was “inactive” with CD40, CD40 (gene 958); “inactive” with CD69, CD69 (gene 969); “inactive” in test [6]; “inactive” in test [7]; “inactive” in test [8]; “inactive” in test [9]. Moreover, the result in test [10], in [11] and in [12] was inactive.
Consider `ClCCOCCCl`, for which the outcome was “inactive” in test [1]; “inactive” in test [2]; “inactive” in test [3]; “inactive” in test [5]; “inactive” in the test with CD38, CD38 (gene 952); “inactive” with CD40, CD40 (gene 958). The outcome in the test with CD69, CD69 (gene 969) was “inactive”; in test [6], “inactive”; in [7], “inactive”; in test [8], “inactive”; in test [9], “inactive”; in [10], “inactive”. For the same molecule, the outcome in test [11] and in [12] was inactive.
As to `c1ccc(N=Nc2ccccc2)cc1`, the outcome was “inactive” in test [1]; “inactive” in [2]; “inactive” in test [3]; “inactive” in test [5]; “inactive” in the test with CD38, CD38 (gene 952); “inactive” with CD40, CD40 (gene 958). In addition, the outcome is “inactive” with CD69, CD69 (gene 969); “inactive” in [6]; “inactive” in test [7]; “inactive” in [8]; “inactive” in test [9]; “inactive” in test [10]. Also, the result in [11] and in [12] was inactive.

The values above are taken from PubChem BioAssay (EPA / NIEHS).
